According to the supplement of paper PMC3334620:
Over roughly 33,000 sequences, “E-score (-0.5 to 0.5)” has its median near -0.015; the highest 2% begin near 0.3. Only a selection was taken, and the highest values are over-represented in it overall.

Molecular target: T1, Abf1 (UniProt P14164)
T1 sequence: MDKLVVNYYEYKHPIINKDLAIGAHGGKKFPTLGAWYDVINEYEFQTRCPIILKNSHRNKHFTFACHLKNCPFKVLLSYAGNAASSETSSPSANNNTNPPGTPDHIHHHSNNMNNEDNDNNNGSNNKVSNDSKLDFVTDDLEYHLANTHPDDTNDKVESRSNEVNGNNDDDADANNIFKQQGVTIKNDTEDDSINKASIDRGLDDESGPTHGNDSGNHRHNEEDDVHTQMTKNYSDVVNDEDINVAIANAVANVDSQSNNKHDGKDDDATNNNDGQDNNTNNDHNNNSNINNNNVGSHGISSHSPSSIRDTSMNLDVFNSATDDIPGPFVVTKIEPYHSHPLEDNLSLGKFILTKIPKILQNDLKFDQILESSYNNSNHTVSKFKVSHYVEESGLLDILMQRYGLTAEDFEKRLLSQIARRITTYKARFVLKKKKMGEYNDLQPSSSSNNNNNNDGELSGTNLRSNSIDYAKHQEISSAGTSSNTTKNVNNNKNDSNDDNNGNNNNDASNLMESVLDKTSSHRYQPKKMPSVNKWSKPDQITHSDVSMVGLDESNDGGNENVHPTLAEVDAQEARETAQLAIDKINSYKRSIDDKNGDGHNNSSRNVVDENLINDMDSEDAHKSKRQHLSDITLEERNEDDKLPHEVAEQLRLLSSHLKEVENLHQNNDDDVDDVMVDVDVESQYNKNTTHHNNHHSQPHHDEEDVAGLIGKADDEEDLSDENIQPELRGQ
Assay: PBM E-score (8-mer binding enrichment) (E-score (-0.5 to 0.5)); higher = stronger / more preferred TF binding
Settings: protein concentration: 200 nM; construct: GST-full length
Method: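 Universal 'all 10-mer' protein binding microarrays (Agilent AMADID 015681) probed with GST-tagged S. cerevisiae TFs (full-length or DBD) made by in vitro transcription/translation (PURExpress), about 100-200 nM. Bound TF was detected with fluorescent anti-GST. Each ungapped 8-mer (which stands for itself and its reverse complement) is scored by the PBM enrichment score (E-score), a modified Wilcoxon-Mann-Whitney statistic from -0.5 to +0.5, computed with the Universal PBM Analysis Suite. Scale: above 0.35 generally sequence-specific binding.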

Sequence | PBM E-score
CTTACGGC | -0.0264
GCGTCGGA | -0.111
CCTCGTGC | 0.00335
CTACGATC | 0.195
CGACGGTA | 0.322
CGTGATCC | -0.0112
ATGATCAT | 0.387
AAGGAACC | -0.053
CGCGGCGC | -0.00706
ACGTGTAA | 0.235
GGTCCTGA | -0.0764
ACGACTAA | 0.0761
GGGCTATA | -0.0762
ACGTCACT | 0.39
TACAGCTA | -0.41
ATGGAGAA | -0.0924
TGATTCAA | 0.0649
GAGTAAAA | 0.0646
ACGACGCA | 0.262
GGTACGAA | 0.339
TAATGCCA | -0.0319
ATCATTCG | 0.332
AGTGTTTG | -0.0678
CATAGCAG | -0.126
TACGACCA | 0.242

Sequence | PBM E-score
GATGATGA | 0.223
AGGACAAA | 0.121
GCGTACAC | 0.0451
AACGATCC | -0.00029
AATTATCG | 0.178
CCCCTGGA | -0.17
ATATGATG | 0.191
ATTCGGTC | 0.0175
AATGGTCC | -0.0212
GCGTACTA | -0.0501
AAAGTGGC | -0.118
ACCGACAA | 0.115
GAATATCA | 0.334
AACGTGAT | 0.327
ACTGACAA | 0.129
GACTGTGC | 0.0177
ACTGACGA | 0.305
AGGTCACG | 0.235
GTAACTAA | -0.0125
CATCCCCG | -0.108
AAACTCTA | -0.144
CCTACGAC | 0.288
GGCGTATA | -0.0363
ATGTGATA | 0.291
CCTCTGAG | -0.215

Sequence | PBM E-score
GATATACC | 0.34
GCACCGTA | 0.0841
GACGTGCA | 0.358
CGTATGAC | 0.334
GCGCACGA | 0.0514
GCCCAAAA | -0.114
CCACGAAG | 0.0703
GACGACAA | 0.347
ATCGCTAA | 0.28
TCGACGCA | 0.113
CCGTAGAC | 0.0491
GATATCAA | 0.207
CGTGATAC | 0.23
ATATCACG | 0.401
CTAAGCGC | -0.121
ACATTGAA | 0.0551
CACAAAAG | -0.0552
CTGATACA | 0.0567
GACGATTA | 0.31
AGTCGAAT | -0.178
CCCACGAG | 0.0399
AGATAATA | 0.107
ACTCGGAG | -0.00102
AGAGACCC | -0.221
AACGACGA | 0.346

Sequence | PBM E-score
ACCATAGA | -0.0622
AAATATGA | 0.0696
CGATGACG | 0.136
TGATCCCA | -0.0944
ATCACGAT | 0.26
ACAGGTAC | -0.146
CATGCCGG | -0.00463
AGATGACT | -0.0855
ATCATGAG | 0.238
GTAAGCAA | 0.0905
GATATCAC | 0.414
CGTATAAA | 0.417
TCCGACGA | 0.392
ATACGACC | 0.239
GTGATGAA | 0.207
AGGGTGGG | -0.0843
ACGTAGAC | 0.0202
ATCGTGTA | 0.376
CGTCCAGC | -0.0241
AACACGAA | 0.205
GGTAGGAA | -0.0834
AGTACGAC | 0.18
TCATATGA | 0.101
CGTCACGA | 0.336
ACTGGTCG | -0.0382

Sequence | PBM E-score
ATACGGAC | 0.142
CCGTGACG | 0.198
CTGTACGC | -0.106
CGAGCAAA | 0.179
AGTATAAA | 0.252
ATCATGAA | 0.121
GTAGCCCA | 0.0106
CCGGAGCA | -0.291
GGCGACAA | 0.0843
ACGAAAAA | 0.216
CCGCCGTC | 0.334
TAGCGAAA | -0.00307
AGTAGAAA | 0.168
AGATCATG | 0.262
ACCTGCAT | 0.013
CCCACGAA | 0.316
TGGTGGAA | -0.0333
AAGTGGTC | -0.131
GTATGAGA | 0.145
CCGATACC | -0.101
TAGTACCA | -0.0108
GATGGAGA | -0.00795
CGTCGTGC | 0.315
CCGACTAC | -0.119
AGTCACTA | 0.315

Sequence | PBM E-score
CATGATAC | 0.236
GATCAACC | 0.005
GATCACAA | 0.26
CTCACTGC | -0.0817
GAATGAAA | -0.0868
TCAGACGA | 0.305
TACAACCA | -0.0973
GCGTTCAA | -0.0872
AAGAGAAA | -0.0161
CCGTGAAG | 0.136
ATCGTATC | 0.242
AGGGAACT | -0.244
GCTGGGTA | -0.0116
ATGTGATG | 0.0498
CGTATTGA | 0.307
CAGTAATG | -0.0287
CGTGATCA | 0.379
CGATAATA | 0.326
GGATCACC | 0.247
GTCCGGTA | 0.00344
ATAAACCA | 0.0453
TGACAAAA | 0.304
CCTAAATC | 0.154
GATGATTA | 0.263
AGCACTTG | -0.314

Sequence | PBM E-score
CTCCGGCC | -0.212
GTCACTGA | 0.253
CTTGCATA | 0.0552
AACGGACC | -0.168
ATATATCA | 0.311
AGCCAGAG | -0.0331
CAGAGTTC | -0.228
GATTACAC | 0.0768
GTATAATA | 0.299
AATATCGC | 0.283
GACGCCGA | 0.0176
AAGTGATG | 0.314
AGGTACCT | -0.101
AACTCTAT | -0.096
ATAAGTGA | 0.3
AACCGGGC | -0.103
ATTCGTAC | 0.408
CAAAATCA | 0.173
CGTACACG | 0.245
CAGACGAC | 0.191
CGATGACC | 0.206
ATCGCGAT | 0.411
